As a reminder, the inhibition is the relative decrease from the control value, in per cent.

The source of these data is PubChem BioAssay.

Test [1] in a line: antimalarial activity against Dd2 strain (AID 2302;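 active = growth inhibition above 50% at the single 2 µM test dose, taken to imply half-maximal potency below 2 µM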;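 note: 0% = DMSO untreated growth and 100% = chloroquine plus artemisinin killed control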). The note with it: P. falciparum Dd2 in RBCs, LDH growth readout, 72 h; at 2 µM; hits give high values.
Test [2] can be described thus: human hepatoma cell viability loss – ATP luminescence, cytotoxicity control for P. falciparum antimalarial project, primary screen (AID 2303;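 active = inhibition above 50%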;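 note: 0% = DMSO wells and 100% = digitonin-killed cells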). As to conditions: HepG2 viability, 24-48 h, at 10 µM, hits give high values.
Test [3] addresses L-lactate dehydrogenase (Plasmodium falciparum (isolate CDC / Honduras)) (UniProt Q27743). The test is described as follows: PfLDH activity inhibition – cell lysate, 3D7 strain, counter-screen for P. falciparum growth inhibition project (AID 2304).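 Note: 0% = vehicle and 100% = reference inhibitor.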 As to conditions: P. falciparum 3D7 crude extract, LDH APAD/NBT absorbance; at 2 µM; hits give high values. In general terms: Counterscreens check selectivity or assay interference.

Test [4] in a line: inhibition of 3D7 malaria parasite growth – strain 3D7 (AID 2306).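 Note: 0% = DMSO wells and 100% = chloroquine plus artemisinin control wells.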 As to conditions: P. falciparum 3D7 erythrocytic growth, LDH absorbance, 72 h; at 2 µM; hits give high values.
Test [5] addresses Calcium-dependent protein kinase 1 (Plasmodium falciparum (isolate 3D7)) (UniProt P62344). The test is described as follows: PfCDPK1 kinase inhibitors, biochemical, TCAMS library (AID 1159585; cut-off not given, nearly all actives have IC50 up to about 0.98 µM;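 note: inhibitors leave more ATP so luminescence rises with inhibition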). As to conditions: recombinant PfCDPK1, Kinase-Glo ATP depletion luminescence. Background: Kinase-Glo measures the ATP left after a reaction by luminescence.
Test [6] concerns the target Plasmodium falciparum protein kinase 6 (PK6, PF3D7_1337100) (UniProt Q8IDW1). In words: PfPK6 kinase inhibitors, biochemical, TCAMS library (AID 1159586). As to conditions: recombinant PfPK6, Kinase-Glo ATP depletion luminescence.
In test [7] the target is Protein kinase 7 (PK7), Plasmodium falciparum 3D7 (PF3D7_0213400) (UniProt Q7YTF7). In words: inhibition of Plasmodium PK7 catalytic activity – biochemical, TCAMS antimalarial set, Kinase-Glo luminescence (AID 1159587). As to conditions: recombinant PfPK7, Kinase-Glo ATP depletion luminescence.
The target of test [8] is Calcium-dependent protein kinase 4 (Plasmodium falciparum (isolate 3D7)) (UniProt Q8IBS5). In words: PfCDPK4 kinase inhibitors, biochemical, TCAMS library (AID 1159588; cut-off not given, nearly all actives have IC50 up to about 0.91 µM). The note with it: recombinant PfCDPK4, Kinase-Glo ATP depletion luminescence.

Values without a mark were called inactive. For some of these results: Entries with a potency or affinity are not part of this list. Calls of active or inactive are those of the source. Unless noted, the rule behind the calls is not given here.

Sequence of Protein kinase 7 (PK7), Plasmodium falciparum 3D7 (PF3D7_0213400) (Q7YTF7 1-343): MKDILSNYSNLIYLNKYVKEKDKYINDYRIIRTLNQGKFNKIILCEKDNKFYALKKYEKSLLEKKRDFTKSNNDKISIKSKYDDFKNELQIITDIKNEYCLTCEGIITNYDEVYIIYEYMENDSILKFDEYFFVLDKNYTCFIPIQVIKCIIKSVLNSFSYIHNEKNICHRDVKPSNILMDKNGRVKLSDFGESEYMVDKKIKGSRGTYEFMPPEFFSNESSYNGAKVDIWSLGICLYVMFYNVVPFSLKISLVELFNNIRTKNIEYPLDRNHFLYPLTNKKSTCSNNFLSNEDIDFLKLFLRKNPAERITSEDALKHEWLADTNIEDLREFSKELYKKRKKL
Sequence of Calcium-dependent protein kinase 4 (Plasmodium falciparum (isolate 3D7)) (Q8IBS5 whole entry, looked up): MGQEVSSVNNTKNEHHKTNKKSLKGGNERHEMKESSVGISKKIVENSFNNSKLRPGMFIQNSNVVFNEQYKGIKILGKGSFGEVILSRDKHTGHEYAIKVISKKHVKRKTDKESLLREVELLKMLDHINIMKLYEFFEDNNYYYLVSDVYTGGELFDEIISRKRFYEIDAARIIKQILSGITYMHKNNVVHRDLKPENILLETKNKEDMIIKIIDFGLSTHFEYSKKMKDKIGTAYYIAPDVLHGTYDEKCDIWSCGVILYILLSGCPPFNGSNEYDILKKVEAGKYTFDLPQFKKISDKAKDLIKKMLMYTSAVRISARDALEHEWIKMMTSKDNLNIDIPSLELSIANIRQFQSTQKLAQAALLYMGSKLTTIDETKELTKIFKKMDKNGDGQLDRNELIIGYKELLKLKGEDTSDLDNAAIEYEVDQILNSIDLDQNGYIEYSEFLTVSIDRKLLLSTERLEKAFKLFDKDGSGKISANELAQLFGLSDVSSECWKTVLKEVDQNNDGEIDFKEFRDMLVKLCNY
Sequence of Plasmodium falciparum protein kinase 6 (PK6, PF3D7_1337100) (Q8IDW1 1-305): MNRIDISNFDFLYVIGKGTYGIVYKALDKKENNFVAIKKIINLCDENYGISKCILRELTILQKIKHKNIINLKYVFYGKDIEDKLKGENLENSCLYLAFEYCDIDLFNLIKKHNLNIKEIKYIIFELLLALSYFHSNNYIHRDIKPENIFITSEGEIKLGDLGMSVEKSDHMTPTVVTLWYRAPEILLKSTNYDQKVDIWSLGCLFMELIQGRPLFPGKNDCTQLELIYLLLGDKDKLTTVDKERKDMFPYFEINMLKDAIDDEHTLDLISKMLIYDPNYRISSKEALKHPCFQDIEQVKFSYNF
Sequence of Calcium-dependent protein kinase 1 (Plasmodium falciparum (isolate 3D7)) (P62344 whole entry, looked up): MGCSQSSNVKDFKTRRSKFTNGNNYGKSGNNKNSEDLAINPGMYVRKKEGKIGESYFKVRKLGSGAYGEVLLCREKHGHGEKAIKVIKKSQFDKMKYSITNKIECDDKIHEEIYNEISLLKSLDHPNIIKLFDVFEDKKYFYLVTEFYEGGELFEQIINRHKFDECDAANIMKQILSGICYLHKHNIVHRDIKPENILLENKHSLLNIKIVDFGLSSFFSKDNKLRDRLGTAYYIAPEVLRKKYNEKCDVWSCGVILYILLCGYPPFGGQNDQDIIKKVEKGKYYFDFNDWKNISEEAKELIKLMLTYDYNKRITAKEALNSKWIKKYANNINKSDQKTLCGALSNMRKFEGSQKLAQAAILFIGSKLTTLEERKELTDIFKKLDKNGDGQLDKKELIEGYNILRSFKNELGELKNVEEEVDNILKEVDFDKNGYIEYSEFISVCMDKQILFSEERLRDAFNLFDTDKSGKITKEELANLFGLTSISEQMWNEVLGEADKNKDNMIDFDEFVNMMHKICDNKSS
Sequence of L-lactate dehydrogenase (Plasmodium falciparum (isolate CDC / Honduras)) (Q27743 whole entry, looked up): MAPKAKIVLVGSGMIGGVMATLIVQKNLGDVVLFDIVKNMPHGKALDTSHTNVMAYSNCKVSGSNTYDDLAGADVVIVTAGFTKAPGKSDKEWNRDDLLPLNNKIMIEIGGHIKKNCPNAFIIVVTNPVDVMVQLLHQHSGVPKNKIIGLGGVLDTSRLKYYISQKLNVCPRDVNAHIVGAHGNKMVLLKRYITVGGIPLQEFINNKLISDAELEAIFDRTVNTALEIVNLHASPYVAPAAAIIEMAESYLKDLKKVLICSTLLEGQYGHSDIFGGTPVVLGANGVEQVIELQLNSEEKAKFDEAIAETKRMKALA

Consider `CC1CCCCC1N(C)C1CCN(CCCNC(=O)C=Cc2ccc(Cl)cc2Cl)CC1` (stereo not given), for which the growth inhibition was 59% (active) in test [1] and 101% (active) in test [4]. Also, the inhibition was 53% (active) in test [2] and 4% in test [3]. Also, the result in test [5], in test [6], in test [7] and in test [8] was inactive.
Consider `COc1ccc2nccc([C@@H](O)CN3CCC(NC[C@H](Cc4ccccc4)NC(=O)OC(C)(C)C)CC3)c2c1`, for which the growth inhibition was 86% (active) in test [1] and 98% (active) in test [4]. Also, the inhibition in test [2] was 18%; in test [3], 6%. Further, the outcome in test [5], in test [6], in test [7] and in test [8] was inactive.
Consider `Cc1ccoc1C(=O)Nc1cccc(-c2cccc(-c3nc4ccccc4[nH]3)c2)c1`, for which the values for the growth inhibition in test [1] and in test [4] were 20% and 85% (active), respectively. Further, the inhibition in test [2] was 43%; in test [3], -2%. Further, the result in test [5], in test [6], in test [7] and in test [8] was inactive.
In the case of `CCCN1CCN(CCCNc2c3ccccc3nc3ccccc23)CC1`, the growth inhibition in test [1] was -1%; in test [4] it was 99% (active). In addition, the inhibition in test [2] is 36%; in test [3], -7%. In addition, the result in test [5], in test [6], in test [7] and in test [8] was inactive.
`CCc1ccc(-c2nc3cc(NC(=O)c4ccc([N+](=O)[O-])o4)ccc3o2)cc1`: the growth inhibition in test [1] is 80% (active); in test [4], 97% (active). Moreover, the results for the inhibition in test [2] and in test [3] were 4% and 3%, respectively. The result in test [5], in test [6], in test [7] and in test [8] was inactive.
As for `O=C(NCCCCN1CCN(c2ccc3c(c2)CCC3)CC1)c1ccc(NC(=O)c2ccc(Cl)cc2)cc1`, the growth inhibition in test [1] was 35%; in test [4] it was 98% (active). Also, the inhibition was 38% in test [2] and 2% in test [3]. Besides, the result in test [5], in test [6], in test [7] and in test [8] was inactive.
With `N#Cc1nc2ccc(OCCN(Cc3ccccc3C(F)(F)F)c3ccc(C#N)c(C(F)(F)F)c3)cc2s1`, the growth inhibition was 47% in test [1] and 93% (active) in test [4]. In addition, the inhibition is 23% in test [2] and 6% in test [3]. Also, the outcome in test [5], in test [6], in test [7] and in test [8] was inactive.
Regarding `CN(C)CCOc1ccc(-c2cc(-c3ccncc3)c(-c3ccc(Cl)c(O)c3)o2)cc1`, the results for the growth inhibition in test [1] and in test [4] were 93% (active) and 99% (active), respectively. The inhibition in test [2] was 0%; in test [3] it was -5%. The outcome in test [5], in test [6], in test [7] and in test [8] was inactive.
In the case of `CN1CCC(C(=O)Nc2cccc(-c3ccc(-c4nc5ccc(F)cc5[nH]4)cc3)c2)CC1`, the growth inhibition is 51% (active) in test [1] and 100% (active) in test [4]. The values for the inhibition in test [2] and in test [3] were 12% and 3%, respectively. The outcome in test [5], in test [6], in test [7] and in test [8] was inactive.
Consider `Fc1ccc2nc(-c3ccc(-c4ccc(CNCCc5cccnc5)cc4)s3)[nH]c2c1`, for which the growth inhibition was 99% (active) in test [1] and 100% (active) in test [4]. In addition, the inhibition in test [2] is 40%; in test [3] it was -7%. In addition, the outcome in test [5], in test [6], in test [7] and in test [8] was inactive.
Regarding `Cc1ccc2[nH]c3ccccc3c(=O)c2c1`, the growth inhibition was 74% (active) in test [1] and 93% (active) in test [4]. In addition, the inhibition in test [2] is -4%; in test [3] it was -1%. For the same molecule, the outcome in test [5], in test [6], in test [7] and in test [8] was inactive.
On to `Cc1ccccc1NC(=O)C1CSCN1C(=O)OCc1ccccc1` (stereo not given), for which the growth inhibition is -1% in test [1] and 91% (active) in test [4]. Further, the inhibition was 8% in test [2] and -1% in test [3]. Besides, the result in test [5], in test [6], in test [7] and in test [8] was inactive.
Regarding `CCCCc1ccc(C(=O)Nc2ccc3nc(N4CCN(C)CC4)cc(C)c3c2)cc1`, the growth inhibition was 21% in test [1] and 90% (active) in test [4]. Besides, the inhibition in test [2] was 44%; in test [3], -6%. Further, the outcome in test [5], in test [6], in test [7] and in test [8] was inactive.
As to `Cc1ccc(C(=O)Nc2cccc([N+](=O)[O-])c2)cc1S(=O)(=O)N1CC(C)CC(C)C1` (stereo not given), the growth inhibition in test [1] is 42%; in test [4] it was 100% (active). Further, the inhibition was 24% in test [2] and -1% in test [3]. In addition, the outcome in test [5], in test [6], in test [7] and in test [8] was inactive.
As to `Cc1nc(-c2ccncc2)sc1C(=O)Nc1ccc(Cl)cc1C(=O)Nc1ccc(Cl)cc1`, the figures for the growth inhibition in test [1] and in test [4] were 47% and 98% (active), respectively. Further, the inhibition was 2% in test [2] and -3% in test [3]. Besides, the result in test [5], in test [6], in test [7] and in test [8] was inactive.
As to `COc1cccc(C(=O)Nc2ccc(Nc3nc(C)cc(N4CCCCC4)n3)cc2)c1OC`, the growth inhibition in test [1] was 27%; in test [4], 92% (active). The results for the inhibition in test [2] and in test [3] were 47% and 1%, respectively. The result in test [5], in test [6], in test [7] and in test [8] was inactive.
Take `Cc1ccc(C(=O)Nc2ccc(Cl)c(N3CCN(CCc4ccccc4)CC3)c2)cc1`: the results for the growth inhibition in test [1] and in test [4] were 14% and 90% (active), respectively. In addition, the inhibition was 17% in test [2] and -7% in test [3]. For the same molecule, the outcome in test [5], in test [6], in test [7] and in test [8] was inactive.
On to `CCOC(=O)C(CO)NC(=O)c1ccc([N+](=O)[O-])o1` (stereo not given), for which the growth inhibition in test [1] was 2%; in test [4], 96% (active). The inhibition is -5% in test [2] and 8% in test [3]. The outcome in test [5], in test [6], in test [7] and in test [8] was inactive.
Regarding `OC1CCCN(Cc2ccc(-c3cccc(-c4nc5ccccc5[nH]4)c3)cc2)C1` (stereo not given), the growth inhibition in test [1] was -3%; in test [4], 86% (active). The inhibition was 14% in test [2] and 2% in test [3]. The result in test [5], in test [6], in test [7] and in test [8] was inactive.
Turning to `O=C(c1ccc([N+](=O)[O-])o1)N1CCC(Cc2ccc(C(F)(F)F)cc2)CC1`, the figures for the growth inhibition in test [1] and in test [4] were 99% (active) and 101% (active), respectively. Moreover, the inhibition in test [2] was 38%; in test [3], -2%. For the same molecule, the outcome in test [5], in test [6], in test [7] and in test [8] was inactive.
